Assay results from the supplement of paper PMC7724964.

T1: NR1H3 204-447 Hormone_recep (domain begin residue: 204, domain end residue: 447), Q13133
T1 chain: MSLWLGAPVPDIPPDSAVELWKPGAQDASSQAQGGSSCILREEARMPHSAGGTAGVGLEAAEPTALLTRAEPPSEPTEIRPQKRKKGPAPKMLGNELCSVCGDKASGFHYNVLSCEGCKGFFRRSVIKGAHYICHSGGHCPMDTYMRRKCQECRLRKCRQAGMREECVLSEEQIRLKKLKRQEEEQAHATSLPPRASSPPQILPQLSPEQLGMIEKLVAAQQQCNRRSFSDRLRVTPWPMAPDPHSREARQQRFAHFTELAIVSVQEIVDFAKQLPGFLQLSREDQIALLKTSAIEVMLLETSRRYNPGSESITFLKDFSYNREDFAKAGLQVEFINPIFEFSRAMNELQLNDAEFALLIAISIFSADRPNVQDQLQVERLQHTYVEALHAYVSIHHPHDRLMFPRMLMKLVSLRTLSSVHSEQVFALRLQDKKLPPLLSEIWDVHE

T2: NFKBIA 70-282 EF-hand_6 (domain begin residue: 70, domain end residue: 282), P25963
T2 chain: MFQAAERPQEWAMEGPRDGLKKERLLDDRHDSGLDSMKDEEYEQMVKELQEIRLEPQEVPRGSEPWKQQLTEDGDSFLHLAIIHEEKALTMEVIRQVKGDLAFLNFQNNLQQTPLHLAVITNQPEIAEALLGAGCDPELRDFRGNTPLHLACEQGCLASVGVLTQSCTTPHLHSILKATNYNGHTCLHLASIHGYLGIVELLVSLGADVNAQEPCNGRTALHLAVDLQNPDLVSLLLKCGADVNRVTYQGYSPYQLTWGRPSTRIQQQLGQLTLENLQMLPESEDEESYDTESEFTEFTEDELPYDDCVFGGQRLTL

T3: NUP98 730-880 Nucleoporin2 (domain begin residue: 730, domain end residue: 880), P52948
T3 chain: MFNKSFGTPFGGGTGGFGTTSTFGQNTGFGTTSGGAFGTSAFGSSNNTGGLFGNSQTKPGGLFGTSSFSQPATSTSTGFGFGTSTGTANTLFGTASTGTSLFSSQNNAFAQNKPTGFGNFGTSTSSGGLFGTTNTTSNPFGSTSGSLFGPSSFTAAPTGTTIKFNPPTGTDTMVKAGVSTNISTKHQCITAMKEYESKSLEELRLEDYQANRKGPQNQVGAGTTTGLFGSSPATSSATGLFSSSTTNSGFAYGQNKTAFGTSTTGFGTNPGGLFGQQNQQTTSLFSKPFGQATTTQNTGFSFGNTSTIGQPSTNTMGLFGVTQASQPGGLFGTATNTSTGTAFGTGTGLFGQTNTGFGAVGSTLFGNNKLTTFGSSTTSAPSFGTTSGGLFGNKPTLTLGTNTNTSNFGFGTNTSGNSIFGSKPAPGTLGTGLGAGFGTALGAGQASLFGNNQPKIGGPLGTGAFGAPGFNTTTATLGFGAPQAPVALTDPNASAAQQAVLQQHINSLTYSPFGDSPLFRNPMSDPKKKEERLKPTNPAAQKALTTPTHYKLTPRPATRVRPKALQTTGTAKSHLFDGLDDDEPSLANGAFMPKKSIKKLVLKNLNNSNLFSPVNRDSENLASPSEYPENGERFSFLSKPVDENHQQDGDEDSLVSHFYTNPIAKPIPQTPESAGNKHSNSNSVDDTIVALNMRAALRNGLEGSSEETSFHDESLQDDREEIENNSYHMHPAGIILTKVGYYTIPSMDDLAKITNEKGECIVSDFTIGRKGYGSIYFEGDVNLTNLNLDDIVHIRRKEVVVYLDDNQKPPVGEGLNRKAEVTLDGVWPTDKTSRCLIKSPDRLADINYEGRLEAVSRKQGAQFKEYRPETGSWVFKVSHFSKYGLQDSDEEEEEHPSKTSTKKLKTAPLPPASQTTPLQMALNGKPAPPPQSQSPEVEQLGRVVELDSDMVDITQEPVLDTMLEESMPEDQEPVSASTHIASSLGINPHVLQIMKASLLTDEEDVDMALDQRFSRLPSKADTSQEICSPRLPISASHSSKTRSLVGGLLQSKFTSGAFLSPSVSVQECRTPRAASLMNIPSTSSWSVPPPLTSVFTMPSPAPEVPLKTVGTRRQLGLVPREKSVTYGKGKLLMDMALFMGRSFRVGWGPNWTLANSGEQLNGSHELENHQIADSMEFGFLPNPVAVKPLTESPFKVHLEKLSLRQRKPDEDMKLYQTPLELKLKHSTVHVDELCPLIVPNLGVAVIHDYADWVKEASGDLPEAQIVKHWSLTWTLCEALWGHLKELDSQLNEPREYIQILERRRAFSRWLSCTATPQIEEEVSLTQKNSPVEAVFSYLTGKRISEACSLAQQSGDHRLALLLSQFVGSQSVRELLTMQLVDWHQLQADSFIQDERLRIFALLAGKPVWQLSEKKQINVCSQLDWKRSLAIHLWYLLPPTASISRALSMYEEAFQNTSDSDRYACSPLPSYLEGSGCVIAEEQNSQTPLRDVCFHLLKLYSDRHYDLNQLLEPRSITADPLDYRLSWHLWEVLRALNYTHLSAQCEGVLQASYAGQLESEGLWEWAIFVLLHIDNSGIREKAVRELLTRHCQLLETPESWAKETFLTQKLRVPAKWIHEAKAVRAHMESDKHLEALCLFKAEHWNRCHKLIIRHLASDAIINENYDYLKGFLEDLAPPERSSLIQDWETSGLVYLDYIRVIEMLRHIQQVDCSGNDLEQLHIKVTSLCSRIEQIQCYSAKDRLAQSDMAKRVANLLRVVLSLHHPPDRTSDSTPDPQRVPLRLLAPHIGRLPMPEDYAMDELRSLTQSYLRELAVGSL

T4: NR4A3 356-626 Hormone_recep (domain begin residue: 356, domain end residue: 626), Q92570
T4 chain: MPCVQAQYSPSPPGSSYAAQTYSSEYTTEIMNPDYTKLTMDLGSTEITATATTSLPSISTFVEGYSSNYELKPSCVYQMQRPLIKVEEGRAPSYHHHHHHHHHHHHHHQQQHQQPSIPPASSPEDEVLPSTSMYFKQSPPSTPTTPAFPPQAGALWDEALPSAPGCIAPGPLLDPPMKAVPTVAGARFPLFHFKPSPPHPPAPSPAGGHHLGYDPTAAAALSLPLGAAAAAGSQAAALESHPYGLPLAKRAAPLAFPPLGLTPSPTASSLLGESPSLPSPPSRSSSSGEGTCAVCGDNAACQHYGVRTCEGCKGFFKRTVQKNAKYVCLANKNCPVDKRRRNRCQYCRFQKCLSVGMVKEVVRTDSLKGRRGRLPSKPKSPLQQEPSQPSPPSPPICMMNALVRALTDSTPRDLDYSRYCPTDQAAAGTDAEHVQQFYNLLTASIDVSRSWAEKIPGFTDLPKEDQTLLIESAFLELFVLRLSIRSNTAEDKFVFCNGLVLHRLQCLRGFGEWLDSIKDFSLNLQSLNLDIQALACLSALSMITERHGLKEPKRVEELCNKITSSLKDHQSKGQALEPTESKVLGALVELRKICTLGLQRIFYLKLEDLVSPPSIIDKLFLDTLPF

T5: NR1H4 256-474 Hormone_recep (domain begin residue: 256, domain end residue: 474), Q96RI1
T5 chain: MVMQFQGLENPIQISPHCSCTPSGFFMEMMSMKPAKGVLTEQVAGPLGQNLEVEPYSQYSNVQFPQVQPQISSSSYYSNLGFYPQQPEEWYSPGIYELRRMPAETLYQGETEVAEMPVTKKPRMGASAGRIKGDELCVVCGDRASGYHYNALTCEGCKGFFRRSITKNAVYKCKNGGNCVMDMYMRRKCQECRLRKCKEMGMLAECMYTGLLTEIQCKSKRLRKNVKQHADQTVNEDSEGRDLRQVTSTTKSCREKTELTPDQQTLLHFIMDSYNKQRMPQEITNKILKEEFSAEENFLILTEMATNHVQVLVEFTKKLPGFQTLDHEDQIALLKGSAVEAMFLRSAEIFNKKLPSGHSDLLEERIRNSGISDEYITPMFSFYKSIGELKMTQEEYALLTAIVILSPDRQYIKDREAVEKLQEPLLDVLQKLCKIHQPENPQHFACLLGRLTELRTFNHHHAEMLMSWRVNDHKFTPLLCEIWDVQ


Target: T1, NR1H3 204-447 Hormone_recep (domain …
Experiment: phage ELISA signal ratio (GST-PRM binding over GST background); higher = stronger binding of peptide-phage to the PRM
Method in brief: (§1)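 Each value is the phage ELISA signal on the glutathione S-transferase (GST)-domain fusion divided by the signal on GST alone. Human peptide recognition domains were expressed in 96-well plates, fused to the C-terminus of GST, and selected against an M13 phage library carrying randomized, cysteine-free, glycine-flanked hexadecapeptides on the gene-8 major coat protein. After five selection rounds, approximately 48 individual clones from rounds 4 and 5 were tested by phage ELISA, and positive clones were sequenced.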

Binder	phage ELISA signal ratio
YPEIAWLQQMMQSDSR	28.4
EMLLDQQMWEWVQAMS	26.9

Target: T2, NFKBIA 70-282 EF-hand_6 (domain begin …
Experiment: as above
Method in brief: as §1

Binder	phage ELISA signal ratio
YWEHSNELDYWVEFIA	5.67
MYRAPDAYDDHQVYVS	7.46
GEDPPPYSPLTSPDSG	4.18

Target: T3, NUP98 730-880 Nucleoporin2 (domain …
Experiment: as above
Method in brief: as §1

Binder	phage ELISA signal ratio
YWEHSNELDYWVEFIA	16.9

Target: T4, NR4A3 356-626 Hormone_recep (domain …
Experiment: as above
Method in brief: as §1

Binder	phage ELISA signal ratio
QQEPWWWMDWDFQQAE	4.47

Target: T5, NR1H4 256-474 Hormone_recep (domain …
Experiment: as above
Method in brief: as §1

Binder	phage ELISA signal ratio
LAFGEWLDKEIGLAYF	14.3
